Hits are enriched below; roughly 3.4% of the tested compounds scored in any of these assays.
PP1 inh = blocks human PP1-alpha phosphatase, a PP5 counter-screen; P62136; purified PP1alpha, OMFP fluorescence; inhibition, % at 6.7 µM; actives 0.9% (n = 320,000); AID 2235;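 active = inhibition above the mean inhibition of all tested compounds plus 3 SD, computed separately for each screening campaign, cut at about 15% in these data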
PAFAH1B3 inh = blocks human PAF acetylhydrolase 1B catalytic subunit 3; Q15102; recombinant PAFAH1B3, FP-rhodamine probe, fluorescence polarization; inhibition, % at 3.39 µM; actives 0.28% (n = 340,000); AID 492972;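 active = inhibition above the screen-wide average of all tested compounds plus 3 SD, cut at about 25% in these data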;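 also: 0% = enzyme with DMSO only and 100% = wells lacking PAFAH1B3 protein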
pPAFAH FP inh = pPAFAH (human) enzyme inhibition; recombinant pPAFAH, FP-rhodamine probe fluorescence polarization; actives 1.5% (n = 330,000); inhibition, % at 3.39 µM; Q13093;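 active = inhibition above the mean inhibition across the screen plus 3 SD, cut at about 25% in these data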;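 also: inhibitors block binding of the rhodamine activity-based probe so polarization drops; 0% = enzyme with DMSO and 100% = wells lacking pPAFAH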
Target sequence (Q13093 whole entry, looked up): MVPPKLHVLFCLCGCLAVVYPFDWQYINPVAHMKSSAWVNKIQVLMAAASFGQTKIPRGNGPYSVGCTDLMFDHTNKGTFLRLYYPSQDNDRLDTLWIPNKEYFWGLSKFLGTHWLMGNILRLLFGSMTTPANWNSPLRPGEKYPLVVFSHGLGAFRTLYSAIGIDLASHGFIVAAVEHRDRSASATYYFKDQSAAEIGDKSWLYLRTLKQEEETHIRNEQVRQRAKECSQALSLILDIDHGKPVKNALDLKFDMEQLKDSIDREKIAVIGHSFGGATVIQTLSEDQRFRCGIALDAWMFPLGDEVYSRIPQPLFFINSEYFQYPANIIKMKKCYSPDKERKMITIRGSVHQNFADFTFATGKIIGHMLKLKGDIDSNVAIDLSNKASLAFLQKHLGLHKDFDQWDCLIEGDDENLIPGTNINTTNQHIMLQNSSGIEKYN
PP5 inh = blocks human protein phosphatase 5 activity. P53041. purified PP5c, OMFP substrate fluorescence. inhibition, % at 6.7 µM. actives 0.18% (n = 320,000);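 active = inhibition above the campaign's mean inhibition across all tested compounds plus 3 SD, cut at about 9.5% in these data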;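 also: 0% = DMSO only and 100% = 100 µM cantharidin control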
PAFAH2 inh = inhibitors of human PAFAH2 | AID 492956 | actives 0.99% (n = 340,000) | recombinant PAFAH2, FP-rhodamine activity probe, fluorescence polarization | inhibition, % at 3.39 µM;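 active = inhibition above the mean over all tested compounds plus 3 SD, cut at about 30% in these data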;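 also: inhibitors block probe labeling of enzyme so polarization drops; 0% = enzyme with DMSO and 100% = wells lacking PAFAH2 protein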
PAFAH1B2 inh = blocks human PAF acetylhydrolase 1b catalytic subunit 2 | P68402 | recombinant PAFAH1B2, FP-rhodamine activity probe, fluorescence polarization | inhibition, % at 3.39 µM | actives 1.2% (n = 340,000);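 active = inhibition above the mean of all tested compounds plus 3 SD, cut at about 24% in these data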;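 also: 0% = enzyme with DMSO and 100% = wells lacking PAFAH1B2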
Target sequence (P68402 whole entry, looked up): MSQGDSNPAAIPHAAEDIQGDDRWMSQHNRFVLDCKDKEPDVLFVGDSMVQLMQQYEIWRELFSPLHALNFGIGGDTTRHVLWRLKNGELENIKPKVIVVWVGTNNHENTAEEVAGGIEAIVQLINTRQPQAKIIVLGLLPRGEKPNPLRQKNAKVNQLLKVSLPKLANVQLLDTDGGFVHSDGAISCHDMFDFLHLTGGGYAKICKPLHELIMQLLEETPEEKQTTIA
Numbers without * were called inactive.

How did COc1ccc(NC(=O)Nc2nnc(-c3ccccc3SCc3ccccc3)s2)cc1 do in these assays?
PP1 inh: 19*; PAFAH1B3 inh: 7; pPAFAH FP inh: 6; PP5 inh: 3; PAFAH2 inh: 4; PAFAH1B2 inh: -3

Results for COc1cccc(C(=O)NNC(=O)c2ccc(NS(=O)(=O)c3cccs3)cc2)c1OC ?
PP1 inh: -3; PAFAH1B3 inh: 2; pPAFAH FP inh: 26*; PP5 inh: -2; PAFAH2 inh: 4; PAFAH1B2 inh: 2

How did O=C(O)c1ccccc1NS(=O)(=O)c1ccc(NNC(=S)Nc2ccc(OC(F)F)cc2)c([N+](=O)[O-])c1 do in these assays?
PAFAH1B3 inh: 56*; PAFAH2 inh: 70*; PAFAH1B2 inh: 60*

Results for Cc1nn(CC(=O)Nc2ccc(C(=O)N3CCCC3)cc2)c(=O)c2ccccc12 ?
PP1 inh: 4; PAFAH1B3 inh: 3; pPAFAH FP inh: 3; PP5 inh: 1; PAFAH2 inh: -10; PAFAH1B2 inh: -5

How did O=C(O)/C=C/C(=O)OC1CC2CCC1C2 (configuration not stated) do in these assays?
PP1 inh: -1; PAFAH1B3 inh: -1; pPAFAH FP inh: 7; PP5 inh: -3; PAFAH2 inh: 4; PAFAH1B2 inh: 4

Results for O=C(Nc1ccccc1C(F)(F)F)c1cc(-c2ccccc2O)on1 ?
PP1 inh: 16*; PAFAH1B3 inh: 10; pPAFAH FP inh: -6; PP5 inh: 1; PAFAH2 inh: 2; PAFAH1B2 inh: 1

How did CC1(C)Cc2ccccc2C(N/N=C/c2ccc(Cl)cc2)=N1 do in these assays?
PP1 inh: 2; PAFAH1B3 inh: 10; pPAFAH FP inh: 5; PP5 inh: 0; PAFAH2 inh: -2; PAFAH1B2 inh: 3

What do the screens show for `COc1ccc(/C=N/NC(=O)c2cc3c(OC)ccc(OC)c3[nH]2)cc1O`?
PP1 inh: 0; PAFAH1B3 inh: 22; pPAFAH FP inh: 24; PP5 inh: 3; PAFAH2 inh: 5; PAFAH1B2 inh: 29*

Results for C[C@H](NC(=O)OCc1ccccc1)c1nnc([C@H](Cc2ccccc2)NC(=O)OC(C)(C)C)o1 ?
PP1 inh: 1; PAFAH1B3 inh: -2; pPAFAH FP inh: 26*; PP5 inh: 2; PAFAH2 inh: -2; PAFAH1B2 inh: 5

What do the screens show for `COc1cc(C(C)=O)ccc1OCC(=O)Nc1ccc2nc(C)sc2c1`?
PP1 inh: 5; PAFAH1B3 inh: 3; pPAFAH FP inh: 0; PP5 inh: 0; PAFAH2 inh: 2; PAFAH1B2 inh: -2

How did CC(C)C1N(C(=O)N2CCOCC2)CCN1S(=O)(=O)c1ccccc1 (configuration not stated) do in these assays?
PP1 inh: 3; PAFAH1B3 inh: 12; pPAFAH FP inh: 3; PP5 inh: 1; PAFAH2 inh: 6; PAFAH1B2 inh: 3

What do the screens show for `CC(C)NC(=O)c1sc(=S)n2c1[nH]c(=O)c1ccc(C(=O)NCCc3ccc(Cl)cc3)cc12`?
PP1 inh: 0; PAFAH1B3 inh: 12; pPAFAH FP inh: 17; PP5 inh: 2; PAFAH2 inh: 10; PAFAH1B2 inh: 15

How did O=C(CCC(=O)c1cccs1)NCc1ccccc1Cl do in these assays?
PAFAH1B3 inh: 8; pPAFAH FP inh: 8; PAFAH2 inh: 8; PAFAH1B2 inh: 3

What do the screens show for `O=C(COC(=O)C12CC3CC(CC(Br)(C3)C1)C2)NNC(=O)c1ccccc1`?
PP1 inh: -3; PAFAH1B3 inh: 5; pPAFAH FP inh: 4; PP5 inh: 1; PAFAH2 inh: 3; PAFAH1B2 inh: 52*

How did CCC(=O)OCC(=O)Nc1ccc2c(c1)OCO2 do in these assays?
PP1 inh: 1; PAFAH1B3 inh: 4; pPAFAH FP inh: 0; PP5 inh: 1; PAFAH2 inh: 9; PAFAH1B2 inh: 2

What do the screens show for `O=C1OC(Nc2ncccn2)c2ccccc21` (configuration not stated)?
PP1 inh: 1; PAFAH1B3 inh: -2; pPAFAH FP inh: -5; PP5 inh: 0; PAFAH2 inh: 4; PAFAH1B2 inh: 4

How did COc1oc(C(=O)NC2CCCCC2)c(-c2ccc(Cl)cc2)c1S(=O)(=O)c1ccccc1 do in these assays?
PAFAH1B3 inh: -1; PAFAH2 inh: 5; PAFAH1B2 inh: 32*

How did Clc1ccc(CCNc2nc3ccccc3s2)cc1 do in these assays?
PP1 inh: 0; PAFAH1B3 inh: 1; pPAFAH FP inh: 2; PP5 inh: 4; PAFAH2 inh: 10; PAFAH1B2 inh: 27*

What do the screens show for `CC(C)(C)c1ccc(C(=O)NNC(=O)c2cccc(Br)c2)cc1`?
PP1 inh: 1; PAFAH1B3 inh: -3; pPAFAH FP inh: -2; PP5 inh: 1; PAFAH2 inh: -8; PAFAH1B2 inh: -1

Results for CC(=O)Nc1ccc(-c2csc(NC(=O)C3CC(=O)N(c4ccc5c(c4)OCCO5)C3)n2)cc1 (configuration not stated) ?
PP1 inh: 16*; PAFAH1B3 inh: 6; pPAFAH FP inh: 5; PP5 inh: 4; PAFAH2 inh: 1; PAFAH1B2 inh: 2

Results for O=[N+]([O-])c1ccc(O)c(/C=N/NC(=S)Nc2ccc(Cl)cc2Cl)c1 ?
PP1 inh: 1; PAFAH1B3 inh: 23; pPAFAH FP inh: 18; PP5 inh: -1; PAFAH2 inh: 45*; PAFAH1B2 inh: 42*

How did Cn1c(=O)oc2cc(S(=O)(=O)NCCC(=O)NCCc3ccc(Cl)cc3)ccc21 do in these assays?
PP1 inh: 3; PAFAH1B3 inh: 1; pPAFAH FP inh: 14; PP5 inh: -1; PAFAH2 inh: -4; PAFAH1B2 inh: 32*

What do the screens show for `COc1ccc(N)c2c1C(=O)c1ccccc1C2=O`?
PP1 inh: 4; PAFAH1B3 inh: 13; pPAFAH FP inh: 17; PP5 inh: 2; PAFAH2 inh: 27; PAFAH1B2 inh: 13

Results for CCCCn1c(N)c(N(CC(C)C)C(=O)COC(=O)Cc2c(C)nc3ccccc3c2C)c(=O)[nH]c1=O ?
PP1 inh: 0; PAFAH1B3 inh: 3; pPAFAH FP inh: 4; PP5 inh: 2; PAFAH2 inh: -4; PAFAH1B2 inh: -1

How did CCOC(=O)c1sc(N(Cc2ccccc2)C(=O)COC(=O)c2ccccc2O)nc1C do in these assays?
PP1 inh: -4; PAFAH1B3 inh: 2; pPAFAH FP inh: 9; PP5 inh: 1; PAFAH2 inh: -5; PAFAH1B2 inh: 42*

Results for CC(=O)N1CCN(c2ccc(NCc3cccc4ccccc34)cc2)CC1 ?
PP1 inh: 7; PAFAH1B3 inh: 6; pPAFAH FP inh: 31*; PP5 inh: 1; PAFAH2 inh: 5; PAFAH1B2 inh: -1

What do the screens show for `Cc1noc(C)c1-c1nc(CS(=O)(=O)c2ccc(Cl)cc2)no1`?
PP1 inh: -2; PAFAH1B3 inh: 5; pPAFAH FP inh: -4; PP5 inh: 0; PAFAH2 inh: 9; PAFAH1B2 inh: 30*

How did CCN1/C(=C/C=C/C=C/c2sc3ccccc3[n+]2CC)Sc2ccccc21 do in these assays?
PP1 inh: 47*; pPAFAH FP inh: -94; PP5 inh: 5

What do the screens show for `O=C1C(Cl)=C(NCCc2ccccc2)C(=O)c2ccccc21`?
PAFAH1B3 inh: 40*; PAFAH2 inh: 30*; PAFAH1B2 inh: 33*

Assay outcomes from PubChem.
